Drawing on PubChem BioAssay (NCATS), this text covers Potency and activity change, negative = inhibition for 38 compounds.

Records with an inconclusive call do not appear. Where a call stands in place of a potency, no number is given. Activity calls are given as the source filed them. Calls follow the shape of the dose curve; as a rule, active = well fitted inhibition curve with a large enough effect; inconclusive = small, poorly fitted or top-dose-only effect; inactive = flat fitted curve, though single readings scatter.

The nature of this assay: qHTS to identify inhibitors of the type 1 interferon - major histocompatibility complex class I in skeletal muscle: primary screen against the NCATS Pharmaceutical Collection (AID 1347407).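 Also: luminescence of HiBiT knocked into endogenous HLA-B as interferon-induced MHC class I level.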 The note with it: human skeletal muscle cells, IFN-b-induced MHC-I HiBiT luminescence, 24 h; series mostly up to 45.9 µM. Summed up:
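A qHTS format is used: 8-point, 1:5 compound series with 46 uM top final concentration, applied alongside 4 ng/ml IFN-beta to HLA-B*08:01-HiBiT knock-in myoblasts. Luminescence is measured after 24 h treatment.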
For orientation: qHTS replaces the single test concentration by a dilution series.
With `CCOC(=O)[C@H](CCc1ccccc1)N[C@@H](C)C(=O)N1[C@H](C(=O)O)C[C@@H]2CCC[C@@H]21`, the Potency result is “inactive”. On the same count and under the same terms, then `COc1ccc(C(Cl)=C(c2ccc(OC)cc2)c2ccc(OC)cc2)cc1`, with “inactive”; and `COc1cc(C(=O)N2CCCCCCC2)cc(OC)c1OC`, with “inactive”; and `CN1CCC(OC(c2ccccc2)c2ccccc2)CC1`, with “inactive”. Same read-out and setting: then `CC(C)Nc1cccnc1N1CCN(C(=O)c2cc3cc(NS(C)(=O)=O)ccc3[nH]2)CC1`, with “inactive”; and `Cc1cc2c(OCC(CNC(C)(C)C)OC(=O)c3ccccc3)cccc2[nH]1` (stereo not drawn), with “inactive”. On the same count and under the same terms, the result for `CC(=O)Nc1ncc([N+](=O)[O-])s1` reads “inactive”; that for `COc1ccccc1N1CCN(CCCCNC(=O)c2ccc(-c3ccc(C(C)=O)cc3)cc2)CC1`, “inactive”; that for `c1ccc(-c2nc[nH]c2-c2ccccc2)cc1`, “inactive”. For `CN1CCC[C@@H]1CCO[C@](C)(c1ccccc1)c1ccc(Cl)cc1`, the Potency entry is “inactive”. On to `Cc1ccc2c(Br)cc(Br)c(O)c2n1`, for which the Potency result was “inactive”.

Consider `COP(=O)(OC)OC(c1ccc(Cl)cc1)P(=O)(OC)OC` (stereo not drawn), for which the Potency entry was “inactive”. The same measure, in the same setting: then `CC(=O)N[C@@H](CCC(=O)O)C(=O)O`, with “inactive”. The same measure, in the same setting: then `O=C1C(O)=C(O)C(=O)C(O)=C1O`, with “inactive”; and `CN(Cc1ccc(C(C)(C)C)cc1)Cc1cccc2ccccc12`, with “inactive”; and `O=S(c1cc(Cl)cc(Cl)c1O)c1cc(Cl)cc(Cl)c1O`, with “inactive”.

With `CCOc1ccccc1OCCN[C@H](C)Cc1ccc(OC)c(S(N)(=O)=O)c1`, the Potency result was “inactive”. Still for that read-out and setting: then `CCCCNc1ccc(C(=O)OCCOCCOCCOCCOCCOCCOCCOCCOCCOC)cc1`, with “inactive”. Still for that read-out and setting: then `O=C(Nc1ccc([N+](=O)[O-])cc1)Nc1ccc([N+](=O)[O-])cc1`, with “inactive”. Regarding `C[C@@H](O)[C@H]1C(=O)N2C(C(=O)O)=C(S[C@@H]3CN[C@H](CNS(N)(=O)=O)C3)[C@H](C)[C@H]12`, the Potency result is “inactive”. Same read-out and setting: the result for `N/C(=N\N=C\c1ccc(Cl)cc1)N/N=C/c1ccc(Cl)cc1` reads “inactive”; that for `O=C1[C@H](CC[C@H](O)c2ccc(F)cc2)[C@@H](c2ccc(O)cc2)N1c1ccc(F)cc1`, “inactive”.

Turning to `Cc1ccc(-c2ncc(Cl)cc2-c2ccc(S(C)(=O)=O)cc2)cn1`, the Potency entry was “inactive”. Still for that read-out and setting: the result for `CC(C)(C)NC[C@H](O)COc1cccc2c1CCCC2=O` reads “inactive”; that for `Nc1ccc(S(=O)(=O)Nc2cnc3ccccc3n2)cc1`, “inactive”; that for `C[C@H]1[C@H]2CC[C@H]3[C@@H]4CC=C5C[C@@H](N(C)C)CC[C@]5(C)[C@H]4CC[C@]23CN1C`, “inactive”. Same read-out and setting: then `C=C[C@@]1(C)CC(=O)[C@]2(O)[C@@]3(C)[C@@H](O)CCC(C)(C)[C@@H]3[C@H](O)[C@H](OC(C)=O)[C@@]2(C)O1`, with “inactive”. Same read-out and setting: the result for `COc1ccc(C(=O)c2ccccc2O)c(O)c1` reads “inactive”. With `CCN[C@@H]1C[C@H](N)[C@@H](OC2OC(CN)=CCC2N)[C@H](O)[C@H]1O[C@H]1OC[C@](C)(O)[C@H](NC)[C@H]1O` (stereo partly drawn), the activity change, negative = inhibition is 4.01% [at 0.727 µM] (inactive).

With `CC(=O)OCC1=C(C(=O)O)N2C(=O)[C@@H](NC(=O)CSc3ccncc3)[C@H]2SC1`, the Potency result is “inactive”. Turning to `CN1CCN(CCC(=O)N2c3ccccc3Sc3ccc(C(F)(F)F)cc32)CC1`, the Potency result was “inactive”. On the same count and under the same terms, then `O=[N+]([O-])c1cccc(S(=O)(=O)NCCNS(=O)(=O)c2cccc([N+](=O)[O-])c2)c1`, with “inactive”. Same read-out and setting: the result for `CCCCCCCCCCCCCCC[C@H](O)[C@@H](N)CO` reads “inactive”; that for `CC(C)NCC(O)c1ccc2ccccc2c1` (stereo not drawn), “inactive”. On the same count and under the same terms, the result for `O=C(CN1CCN(Cc2ccc3c(c2)OCO3)CC1)N1c2ccccc2Sc2ccccc21` reads “inactive”; that for `Cc1c[nH]c2ccccc12`, “inactive”. With `Cn1c(=O)c2[nH]c(Br)nc2n(C)c1=O`, the Potency entry was “inactive”. On the same count and under the same terms, then `CCOC(=O)Nc1ccc2c(c1)N(C(=O)CCN1CCOCC1)c1ccccc1S2`, with “inactive”.
